Experimental data from PubChem BioAssay (EPA / NIEHS).
Values joined by “and” are separate entries in the source; they are usually repeats but may differ in a detail not shown here. Equal entries are not always repeated. Results filed as inconclusive are left out. More than one record can exist for a structure, and the calls need not agree. Active and inactive are the calls of the source. Rule for the calls: active = hit-call score of the fitted dose curve at least 0.9, where 1 is the maximum; inconclusive = response in the unintended direction; inactive = score below 0.9.

Experiments:
[1] = biological target: Cellular tumor antigen p53 (Homo sapiens) (UniProt P04637); assay: TOX21_p53_BLA_p2_ratio: Tox21 HCT-116 p53 Agonism Beta-lactamase Assay, Ratio, Phase 2 (AID 2283592)
Summary of the method: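 Readout: blue/green (460/530 nm) FRET emission ratio after 2 h CCF4-AM loading at room temperature, excitation 405 nm. HCT116 p53 bla cells, 16 h compound exposure at 37C, 5% CO2; agonist direction fitted against DMSO baseline.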

[2] = TOX21_p53_BLA_p3_viability: Viability Assessment in the Tox21 HCT-116 p53 Agonism Beta-lactamase Assay, Phase 3 (AID 2283593);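 note: cells exposed to compound for 16 h before reading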
Summary of the method: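 Cellular ATP was quantified by CellTiter-Glo luminescence, read after 30 min at room temperature. Beforehand, HCT116 cells (4000/well) received compound 5 h post-seeding, 217-fold diluted from DMSO, then incubated 16 h at 37C.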

[3] = TOX21_p53_BLA_p5_viability: Viability Assessment in the Tox21 HCT-116 p53 Agonism Beta-lactamase Assay, Phase 5 (AID 2283600)
Summary of the method: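 ATP luminescence (CellTiter-Glo, 30 min, RT) served as the viability read-out, with loss of signal indicating cytotoxicity. Compounds in DMSO were pinned at a 217-fold dilution onto 4000 cells/well and incubated 16 h, 37C.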

[4] = Tanguay_ZF_120hpf_MORT_legacy: (Legacy) Oregon State University Tanguay Lab 120 Hour Post-fertilization zebrafish Assay for Mortality (AID 2283633);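 for AC50: fitted as increase in binary mortality versus DMSO negative control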
Summary of the method: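 Brightfield scoring of embryo death (binary) at 24 and 120 hpf; static exposure 6–120 hpf, 28C, sealed and foil-covered. Pronase-dechorionated 5D wild-type larvae, single embryo per well. DMSO 0.64% v/v; trimethyltin chloride 5uM positive control.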

[5] = Tanguay_ZF_120hpf_YSE_legacy: (Legacy) Oregon State University Tanguay Lab 120 Hour Post-fertilization zebrafish Assay for Yolk Sac Edema (AID 2283634);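 for AC50: actives raise the incidence of yolk sac edema above the DMSO baseline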
Summary of the method: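 Binary brightfield scoring of yolk sac edema at 120 hpf; DMSO baseline, gain-of-signal fitting. Dechorionated 5D larvae, one per well, static exposure 6–120 hpf, 28C, 0.64% DMSO. Dead embryos not scored.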

[6] = biological target: Cellular tumor antigen p53 (Homo sapiens) (UniProt P04637); assay: TOX21_p53_BLA_p3_ratio: Tox21 HCT-116 p53 Agonism Beta-lactamase Assay, Ratio, Phase 3 (AID 2283596)
Summary of the method: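 Cells were seeded at 4000/well, rested 5 h at 37C, then dosed with DMSO compound solutions (217-fold dilution) for 16 h. CCF4-AM substrate was loaded for 2 h at room temperature, and the 460/530 nm emission ratio was fitted for gain of signal versus DMSO.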

[7] = TOX21_p53_BLA_p4_viability: Viability Assessment in the Tox21 HCT-116 p53 Agonism Beta-lactamase Assay, Phase 4 (AID 2283597);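 note: hits lower the luminescence signal meaning cytotoxicity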
Summary of the method: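 ATP content by CellTiter-Glo luminescence, 30 min RT, read after the beta-lactamase ratio step. Cells: HCT116, 4000/well, compound added after 5 h, exposure 16 h at 37C. Signal loss = reduced viability.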

[8] = biological target: Cellular tumor antigen p53 (Homo sapiens) (UniProt P04637); assay: TOX21_p53_BLA_p5_ratio: Tox21 HCT-116 p53 Agonism Beta-lactamase Assay, Ratio, Phase 5 (AID 2283599)
Summary of the method: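 Beta-lactamase reporter ratio (blue 460 nm over green 530 nm, 405 nm excitation) after 2 h CCF4-AM loading, in HCT-116 cells exposed 16 h at 37 C to compounds pinned at 217-fold dilution. Increases relative to DMSO baseline scored.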

[9] = biological target: Cellular tumor antigen p53 (Homo sapiens) (UniProt P04637); assay: TOX21_p53_BLA_p4_ratio: Tox21 HCT-116 p53 Agonism Beta-lactamase Assay, Ratio, Phase 4 (AID 2283601)
Summary of the method: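 Signal is the blue/green (460nm/530nm) ratio of cleaved versus uncleaved CCF4-AM substrate, read after 2 h substrate loading. Cells were HCT116 carrying the p53-responsive beta-lactamase reporter, dosed 16 h at 37C, 5% CO2; CellTiter-Glo measured in parallel.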

[10] = Tanguay_ZF_120hpf_AXIS_legacy: (Legacy) Oregon State University Tanguay Lab 120 Hour Post-fertilization zebrafish Assay for Body Axis Malformation (AID 2283635);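 for AC50: potency for an increased fraction of larvae scored with body axis malformation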
Summary of the method: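 Embryos: 5D wild-type, pronase-dechorionated 4 hpf; static exposure 6–120 hpf, 28C, sealed, dark, 1 embryo/well, 0.64% DMSO. 120 hpf axis malformation scored present/absent; dead embryos excluded. Analysed as gain of signal vs DMSO.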

Measured: AC50

Sequence of Cellular tumor antigen p53 (Homo sapiens) (P04637 whole entry, looked up): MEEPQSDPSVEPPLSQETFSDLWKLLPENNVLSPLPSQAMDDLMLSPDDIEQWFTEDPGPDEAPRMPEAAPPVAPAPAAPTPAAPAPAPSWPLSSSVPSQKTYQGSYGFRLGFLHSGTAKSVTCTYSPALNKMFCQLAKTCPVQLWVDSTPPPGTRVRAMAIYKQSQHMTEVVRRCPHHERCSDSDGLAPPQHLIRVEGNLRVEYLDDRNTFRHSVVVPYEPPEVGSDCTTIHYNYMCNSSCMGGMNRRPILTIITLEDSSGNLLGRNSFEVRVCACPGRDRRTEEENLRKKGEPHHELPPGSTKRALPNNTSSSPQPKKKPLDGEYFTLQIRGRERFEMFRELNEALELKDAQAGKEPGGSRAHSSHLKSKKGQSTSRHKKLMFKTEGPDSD

O=C(O)CCN(C1(C(=O)NO)CCCC1)S(=O)(=O)c1ccc(Oc2ccc(F)cc2)cc1
inactive: [1] | [2] | [3] | [4] | [5]

NC(=O)NO
inactive: [1] | [6] | [7] | [8] | [3] | [9] | [4] | [5]

C[C@](N)(Cc1ccc(O)c(O)c1)C(=O)O
inactive: [2] | [6] | [7] | [8] | [3] | [9] | [4] | [5]

CNCc1ccc(NC(=O)c2c[nH]c3c2C(=O)CCC3)cc1
inactive: [1] | [2] | [7] | [9] | [4] | [5] | [10]

Nc1ccc(Nc2ccccc2)cc1
inactive: [2] | [6] | [7] | [8] | [3] | [9]
active: [4] 33.2 µM | [5] 27.5 µM | [10] 43.8 µM

COC(=O)c1c(Cl)c(Cl)c(C(=O)OC)c(Cl)c1Cl
inactive: [2] | [6] | [7] | [8] | [3] | [9] | [4] | [5]

CCCCC(CC)COC(=O)c1ccc(C(=O)OCC(CC)CCCC)cc1 (centres undefined)
inactive: [1] | [2] | [7] | [8] | [3] | [9] | [4] | [5] | [10]

O=c1n(CC2CO2)c(=O)n(CC2CO2)c(=O)n1CC1CO1 (centres undefined)
inactive: [2] | [7] | [3] | [4] | [5] | [10]
active: [2] 74.3 µM | [6] 26.8 µM and 19.6 µM | [7] 51.2 µM | [8] 32.2 µM and 10.7 µM and 22.6 µM | [9] 33.7 µM and 32.1 µM and 23.5 µM

Clc1nc(Cl)c(Cl)c(Cl)c1Cl
inactive: [1] | [6] | [7] | [8] | [3] | [9] | [4] | [5] | [10]

COC(=O)CC(=O)OC
inactive: [1] | [6] | [7] | [8] | [3] | [9] | [4] | [5]

CC(C)=CCCC(C)CCO (centres undefined)
inactive: [1] | [2] | [7] | [8] | [3] | [4] | [5]

CN(C)c1ccc(Cc2ccc(N(C)C)cc2)cc1
inactive: [2] | [6] | [7] | [8] | [3] | [9] | [4] | [5]

Cc1[nH]cnc1C[C@H]1CCc2c(C)c3ccccc3n2C1=O
inactive: [2] | [7] | [8] | [3] | [9] | [4] | [5]
active: [6] 63.9 µM | [7] 41 µM

On1ccccc1=S
active: [5] 0.0413 µM | [10] 0.0354 µM
inactive: [1] | [6] | [7] | [8] | [9] | [4]

CC(C)CCO
inactive: [1] | [2] | [7] | [3] | [4] | [5] | [10]

CC(O)CN(CCN(CC(C)O)CC(C)O)CC(C)O (centres undefined)
inactive: [1] | [6] | [7] | [8] | [3] | [9] | [4] | [5] | [10]

CCCCCCc1ccc(O)cc1O
inactive: [2] | [6] | [7] | [8] | [3] | [5]
active: [2] 67.1 µM | [6] 63.9 µM | [7] 69.2 µM and 73 µM | [8] 78.1 µM and 68.4 µM | [3] 74.9 µM | [9] 51.2 µM and 63.3 µM and 39.6 µM | [4] 25.9 µM

O=C(O)CC(O)C(=O)O (centres undefined)
inactive: [6] | [7] | [8] | [3] | [9] | [4] | [5]

CC[C@H]1OC(=O)[C@H](C)[C@@H](O[C@H]2C[C@@](C)(OC)[C@@H](O)[C@H](C)O2)[C@H](C)[C@@H](O[C@@H]2O[C@H](C)C[C@H](N(C)C)[C@H]2O)[C@](C)(O)C[C@@H](C)C(=O)[C@H](C)[C@@H](O)[C@]1(C)O
inactive: [2] | [6] | [8] | [3] | [9] | [4]

O=c1[nH]c2ccc(S(=O)CCN3CCC(Cc4ccc(F)cc4)CC3)cc2o1 (centres undefined)
inactive: [2] | [6] | [7] | [8] | [9] | [4] | [5] | [10]

CC(=O)OC[C@H]1O[C@@](COC(C)=O)(O[C@H]2O[C@H](COC(C)=O)[C@@H](OC(C)=O)[C@H](OC(C)=O)[C@H]2OC(C)=O)[C@@H](OC(C)=O)[C@@H]1OC(C)=O
inactive: [2] | [6] | [7] | [8] | [4] | [5] | [10]

C=CC(=C)CCC=C(C)C
inactive: [6] | [7] | [8] | [3] | [9] | [4] | [5] | [10]

O=C(O)c1cccc(Oc2ccccc2)c1
inactive: [6] | [7] | [8] | [9] | [4] | [5]

CCCCC(CC)COC(=O)CCCCCCCCC(=O)OCC(CC)CCCC (centres undefined)
inactive: [2] | [3] | [4] | [5] | [10]

CC(=O)c1ccc2c(c1)[C@H](NC(=O)c1ccc(F)cc1)[C@@H](O)C(C)(C)O2
inactive: [2] | [6] | [7] | [8] | [3] | [9] | [4] | [5] | [10]

CCOCCOCCOCCO
inactive: [6] | [8] | [9] | [4] | [5]

COC(=O)c1ccccc1O
inactive: [2] | [6] | [7] | [3] | [9] | [4] | [5]

CC1(C)C(=O)N(Br)C(=O)N1Br
inactive: [6] | [7] | [8] | [3] | [9] | [4] | [5]

CNS(=O)(=O)c1cc(C(=O)N2CCC(CCN3C4CCC3CC(n3c(C)nc5ccccc53)C4)(c3cccc(F)c3)CC2)c(Cl)cc1F (centres undefined)
active: [2] 46.1 µM | [7] 16.2 µM
inactive: [8] | [3] | [9] | [4] | [5] | [10]

Nc1cccc(N)c1
inactive: [2] | [6] | [7] | [8] | [3] | [9] | [4] | [5] | [10]

COc1ccc2sc(C(=O)Nc3nnn[nH]3)c(OC(C)C)c2c1
active: [2] 17.8 µM | [7] 14.3 µM
inactive: [6] | [8] | [3] | [9] | [4] | [5] | [10]

C1N2CN3CN1CN(C2)C3
inactive: [2] | [6] | [7] | [3] | [9] | [4] | [5] | [10]

CC(C)=CCCC(C)=CC=O
inactive: [2] | [6] | [7] | [3] | [9] | [4] | [5]

O=C(NS(=O)(=O)/C=C/c1ccccc1)c1ccc(F)cc1Cl
active: [6] 24.9 µM | [8] 13.5 µM | [9] 22 µM
inactive: [4] | [5]

CCn1nc(Cc2ccccc2)cc1C1CCN(C[C@H]2C[C@H](N(C)[C@@H](C(=O)O)C(C)C)C[C@@H]2c2cccc(F)c2)CC1
inactive: [2] | [7] | [8] | [3] | [4] | [5]

CC(C)CCCCCCOC(=O)c1ccc(C(=O)OCCCCCCC(C)C)c(C(=O)OCCCCCCC(C)C)c1
inactive: [2] | [6] | [7] | [8] | [4] | [5]

COc1ccc(/C=C/S(=O)(=O)NC(=O)c2ccc(C)cc2Cl)cc1
active: [6] 29 µM | [8] 29.5 µM | [9] 21.2 µM
inactive: [2] | [3] | [4]

CCOCCO
inactive: [6] | [7] | [8] | [3] | [9] | [4] | [5]

Cc1ccc(O)cc1
inactive: [6] | [7] | [8] | [3] | [9] | [4] | [5]

O=P(OC(CCl)CCl)(OC(CCl)CCl)OC(CCl)CCl
inactive: [2] | [6] | [8] | [3] | [9] | [4]
active: [7] 53.8 µM | [5] 25.4 µM | [10] 35.3 µM

Cc1c(-c2cccnc2)c2ccccc2n1CCCCC(=O)O
inactive: [6] | [8] | [9] | [4] | [10]
active: [5] 51.2 µM

CC/C(=C\C(=N/O)C(N)=O)C(C)[N+](=O)[O-] (centres undefined)
inactive: [6] | [7] | [8] | [9] | [4] | [5]

Cn1c(=O)cc(Oc2ccc(F)cc2F)c2cnc(NCC(C)(C)O)nc21
inactive: [2] | [7] | [4] | [10]
active: [5] 15.7 µM

C=CCCCCCCCCC(=O)O
inactive: [2] | [7] | [8] | [3] | [9] | [4] | [5] | [10]

COCCOc1cc2cc(C(=O)NC3CCN(C(C)C)CC3)n(CC(=O)Nc3ccc(Cl)cn3)c2cn1
inactive: [2] | [6] | [7] | [8] | [3] | [4] | [5]

CCCCCCCCCCCCCCCO
inactive: [2] | [6] | [8] | [4] | [5] | [10]

C1=CCCC=CCCC=CCC1
inactive: [6] | [7] | [8] | [9] | [4] | [5]
